Results on eight compounds are retold here after PubChem BioAssay (NCI).

About 83,000 compounds went through this panel and 20% of them were active in at least one assay; those are over-represented in the sample as a whole.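 Cells were grown in 96-well plates and exposed to the test compound at a single concentration for 48 hours; results are reported as percent growth, with values below 10 considered active.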 Unmarked numbers belong to inactive results. The source made the active and inactive calls.

Common to all, as to assay: NCI-60 one-dose screen, 48 h (100 = growth as untreated, 0 = no growth, -100 = all killed)
The subject of assay [1] is NCI-H23 lung. The settings on record: 10 µM unless noted.
Assay [2] relates to NCI-H226 lung. The conditions noted are these: 10 µM unless noted.
Assay [3] relates to NCI-H322M lung. The conditions noted are these: 10 µM unless noted.
For assay [4], the system named is NCI-H460 lung. The settings on record: 10 µM unless noted.
Assay [5] relates to HOP-92 NSCLC. The conditions noted are these: 10 µM.
Assay [6] has as its system NCI-H522 lung. The settings on record: 10 µM.
Assay [7] deals with A549/ATCC NSCLC. The conditions noted are these: 10 µM unless noted.
The test system of assay [8] is 786-0 renal. The conditions noted are these: 10 µM unless noted.
Assay [9] has as its system COLO 205 colon. The settings on record: 10 µM unless noted.
Assay [10] relates to DU-145 prostate. The settings on record: 10 µM unless noted.
Assay [11] relates to K-562 leukemia. The settings on record: 10 µM unless noted.
The subject of assay [12] is MALME-3M melanoma. The settings on record: 10 µM unless noted.
The test system of assay [13] is MDA-MB-231 breast. The settings on record: 10 µM unless noted.
Assay [14] concerns RXF 393 renal. The settings on record: 10 µM unless noted.
In assay [15] the test system is SF-268 CNS. The settings on record: 10 µM unless noted.
Assay [16] concerns SF-295 CNS. The settings on record: 10 µM unless noted.
Assay [17] has as its system SF-539 CNS. The conditions noted are these: 10 µM unless noted.
Assay [18] concerns UACC-257 melanoma. The settings on record: 10 µM unless noted.
The test system of assay [19] is M14 melanoma. The conditions noted are these: 10 µM unless noted.

`Cc1ccc(C(C)C)c(OCc2ccc(C(=O)N/N=C/c3cccc(O)c3O)cc2)c1`: the growth was 25.9% in assay [1]; 68.1% in assay [2]; 43.1% in [3]; 12.5% in [4]; 37.9% in [5]; 47.4% in assay [6]. For the same compound, the growth in [7] is 52.9%; in [8], 16%; in assay [9], 16.3%; in assay [10], 33.6%; in assay [11], 4.92% (active); in assay [12], 29.6%. Also, the growth in [13] was 41.1%; in assay [14], 48.3%; in assay [15] it was 25.6%; in assay [16], 36.1%; in assay [17], 26%; in [18] it was 58.8%. The growth in [19] was 18.1%.
On to `CCN(CC)CCCNc1c2ccc(Cl)cc2nc2ccc(OC)cc12`, for which the growth in assay [1] was -34.9% (active); in [2], -6.37% (active); in assay [3] it was -18.9% (active); in [4] it was 1.68% (active); in assay [5] it was -27.8% (active); in assay [6], -52% (active). For the same compound, the growth is -32.4% (active) in assay [7]; 9.99% (active) in [8]; -72.3% (active) in assay [9]; 5.08% (active) in assay [10]; -21.9% (active) in [11]; -59.7% (active) in [12]. Moreover, the growth was -39.5% (active) in assay [13]; -57.9% (active) in [14]; -10.1% (active) in assay [15]; -21.7% (active) in assay [16]; -65.7% (active) in [17]; 33.4% in assay [18]. Moreover, the growth in assay [19] was -79% (active).
With `CCn1cc(C(=O)O)c(=O)c2cc(F)c(N3CCN(S(=O)(=O)c4ccc(Cl)cc4)CC3)cc21`, the growth in assay [1] was -7.07% (active); in [2] it was 60.1%; in assay [3] it was 45.9%; in [4] it was 5.92% (active); in assay [5], -4.17% (active); in assay [6], 8.39% (active). The growth in [7] was 14.6%; in assay [8], 23.7%; in assay [9], 12.1%; in assay [10], 31.7%; in assay [11], 21.4%; in assay [12] it was 23.8%. Moreover, the growth is 41.1% in assay [13]; 13.4% in assay [14]; 22.7% in assay [15]; 3.94% (active) in assay [16]; 21.7% in [17]; 29% in assay [18]. For the same compound, the growth in assay [19] is 18.9%.
In the case of `COc1cccc2c1n([O-])c1cccc(OC)c1[n+]2=O`, the growth in [1] is 58.8%; in assay [2], 97.8%; in assay [3] it was 107%; in assay [4], 47.8%; in assay [5], 94.3%; in [6], 53.5%. Further, the growth was 70.6% in assay [7]; 84.2% in assay [8]; 97.6% in assay [9]; 60.9% in assay [10]; 37.6% in [11]; 89.2% in assay [12]. Also, the growth in assay [13] is 95.7%; in assay [14] it was -35.3% (active); in assay [15], 62%; in assay [16], 120%; in [17] it was 68.4%; in assay [18], 71%. The growth in assay [19] was 96%.
For `Oc1ccccc1/C=N/N=C\c1ccccc1Cl`, the growth in assay [1] is 88.3%; in [2], 76.8%; in [3] it was 97.6%; in assay [4], 99%; in assay [5], 77.5%; in [6] it was 92.3%. Further, the growth in assay [7] was 101%; in assay [8], 100%; in assay [9], 109%; in assay [10], 99.5%; in assay [11], 77.1%; in assay [12], 103%. For the same compound, the growth in assay [13] was 72.6%; in assay [14], 97.3%; in assay [15], 91.9%; in [16] it was 98.7%; in assay [17], 105%; in assay [18] it was 104%. Moreover, the growth in assay [19] is 91%.
With `CC(=O)OC1/C=C\CC/C=C\C1` (configuration not stated), the growth was 121% in [1]; 102% in assay [2]; 102% in assay [3]; 102% in assay [4]; 92.8% in assay [5]; 102% in assay [6]. Moreover, the growth is 100% in assay [7]; 102% in [8]; 121% in assay [9]; 113% in assay [10]; 110% in assay [11]; 108% in assay [12]. The growth in assay [13] is 111%; in assay [14], 110%; in assay [15], 107%; in assay [16], 97.3%; in assay [17], 93.1%; in [18], 108%. Further, the growth in assay [19] was 104%.
With `Cc1c(O)c(N=Nc2ccc(C(=O)O)c(O)c2)c2ccccc2c1O`, the growth in assay [1] was 92.3%; in [2], 104%; in assay [3], 105%; in [4], 96.7%; in [5] it was 77.7%; in assay [6], 100%. In addition, the growth in assay [7] is 78.9%; in [8] it was 104%; in [9], 119%; in [10], 94.3%; in assay [11], 60.6%; in assay [12], 97.4%. In addition, the growth in assay [13] was 86.4%; in assay [14], 13.3%; in [15], 119%; in assay [16], 116%; in assay [17], 81.7%; in [18] it was 95.6%. Also, in assay [19], the growth was 53.4%.
On to `Clc1ccc(N/N=C(/c2ccccc2)c2ccccn2)nc1`, for which the growth in [1] was 29.7%; in [2], 27.1%; in assay [3] it was 39.8%; in [4], 28.8%; in [5] it was 51%; in assay [6], 60.8%. Moreover, the growth in assay [7] is 32%; in assay [8] it was 37.6%; in assay [9] it was 25%; in assay [10] it was 42%; in assay [11], 15.5%; in assay [12], 50.5%. Further, the growth was 30.7% in assay [13]; 74.6% in assay [14]; 37.8% in [15]; 41.2% in assay [16]; 41.3% in assay [17]; 13.4% in assay [18]. For the same compound, the growth in [19] was 28.9%.
